# The list is not random: actives were taken first. Their share in the collection is about 22%.
# CYP2C19 act = cytochrome P450 2C19 (human) activation | P33261 | recombinant CYP2C19, luciferin-H EGE luminescence; active compounds read high; 0 = fully inhibited enzyme, 1 = untreated enzyme | activation factor at 5 µM | 96,000 tested, under 10 active;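 active means activation factor of at least 2 at 5 µM in the primary screen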;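 further: 0 = wells with 2.5 mM tranylcypromine and 1 = vehicle-only wells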
# Measles CPE = protection of cells from measles virus | Measles virus-infected cells, CPE protection, absorbance | protection (pct of control), % at 4 µM | 140,000 compounds, 1.5% hits | AID 841; in the data active means protection mostly above about 24%, no sharp cut-off; inactive means mostly below about 26%
# CYP2C9 inhib = human CYP2C9 inhibition; CYP2C9 Supersomes, luciferin-H conversion, luminescence; inhibition, % at 5 µM; 96,000 compounds, 20% hits;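 active means blocking of liver enzyme CYP2C9 beyond about 50% at 5 µM, limit read from the data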
# Target sequence (P11712 whole entry, looked up): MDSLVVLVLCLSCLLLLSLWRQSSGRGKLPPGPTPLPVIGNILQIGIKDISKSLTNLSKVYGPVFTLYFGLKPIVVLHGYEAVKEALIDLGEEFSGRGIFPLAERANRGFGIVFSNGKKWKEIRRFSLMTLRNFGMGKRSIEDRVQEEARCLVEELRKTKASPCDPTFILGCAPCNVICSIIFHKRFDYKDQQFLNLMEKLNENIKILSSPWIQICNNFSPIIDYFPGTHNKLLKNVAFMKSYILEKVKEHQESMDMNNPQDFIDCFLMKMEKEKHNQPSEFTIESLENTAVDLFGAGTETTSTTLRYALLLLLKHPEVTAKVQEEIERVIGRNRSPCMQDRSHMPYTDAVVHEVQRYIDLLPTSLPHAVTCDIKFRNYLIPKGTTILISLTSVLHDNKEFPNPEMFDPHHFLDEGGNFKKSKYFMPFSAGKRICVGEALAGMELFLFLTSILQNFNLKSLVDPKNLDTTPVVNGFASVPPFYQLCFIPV
# CYP2C19 inh = inhibitors of human CYP2C19 | P33261 | CYP2C19 Supersomes, luciferin-H EGE luminescence, 30 min | inhibition, % at 5 µM | 96,000 compounds, 21% hits | AID 778;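 active means CYP2C19 inhibition above a set limit at 5 µM in the primary screen, cut at about 50% in these data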;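 further: plate controls were negative control wells for no effect and 2.5 mM tranylcypromine positive control for full effect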
# CYP2C9 act = CYP2C9 (human) activation; activation factor at 5 µM; recombinant CYP2C9, luciferin-H conversion, luminescence; active compounds read high; factor 1 = untreated enzyme, 0 = blocked; 96,000 compounds, 1.4% hits; AID 1024;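 active means activation factor of 2 or more for CYP2C9 at a 5 µM dose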;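 further: 0 = sulfaphenazole-blocked wells and 1 = vehicle-only wells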
# Numbers without * were called inactive; · = no result shown.
SMILES,CYP2C19 act,Measles CPE,CYP2C9 inhib,CYP2C19 inh,CYP2C9 act
CN(C)c1ccc(C(=S)NCc2ccco2)cc1,0.1,4.9,37.1,88.3*,0.6
O=C(NC1CC1)C1CCN(c2ccc(S(=O)(=O)N3CCOCC3)cc2)CC1,1,4.2,74.4*,-1.5,0.3
Cc1ccc(-c2noc(=O)n2CC(=O)Nc2ccc(S(=O)(=O)NC3CC3)cc2)cc1,0.6,3.4,92.8*,44.8,0.1
COCCn1c(=N)c(C(=O)NCc2ccco2)cc2c(=O)n3ccccc3nc21,1.1,3.9,-2.3,-13.4,1
CCOc1ccccc1OCc1nn2c(COc3ccccc3)nnc2s1,0.7,20.8,-19.7,31.3,1.2
CCOC(=O)CCc1c(C)nc(SCCCn2c(=O)[nH]c3ccccc32)c(C#N)c1C,0.5,7.1,64.2*,46.2,0.4
O=C(COc1ccc2ccccc2c1)NNC(=O)[C@@H]1CCCC[C@@H]1C(=O)O,0.9,11.7,9.0,11.7,0.9
COc1cc2c(cc1NC(=O)c1cccnc1)oc1ccccc12,1.4,13.9,-18.8,-39.1,1.2
COc1ccccc1OCCOCCn1cnc2ccccc2c1=O,0.3,23.8,-17.6,66.9*,1.2
O=C(c1ccco1)N1CCN(C(c2ccc(F)cc2)c2nnnn2Cc2cccs2)CC1 (configuration not stated),0.8,6.5,29.6,23.0,0.7
O=C(CSc1nnc(Cc2cccs2)n1Cc1ccco1)Nc1ccc(Br)cc1,0.1,20.5,93.0*,88.8*,0.1
CCOC(=O)C(CCCOc1ccc(C)cc1)C(=O)OCC,0.7,15.2,28.6,34.6,0.7
CCn1c(=O)cc(SCC(=O)Nc2ccc(OC)c(OC)c2)c2ccccc21,0.4,24.6,-102.0,60.2*,2*
Cc1ccccc1-c1nc(CN2CCC(C(=O)NCc3cccnc3)CC2)c(C)o1,0.9,1.9,14.4,11.9,0.9
CC(Sc1n[nH]c(=O)[nH]c1=O)C(=O)OCc1ccccc1 (configuration not stated),1.2,31.1,-13.6,-20.4,1.1
Cc1ccc(S(=O)(=O)N2CCN(S(=O)(=O)c3ccccc3)C2)cc1,0.4,2.8,57.4*,56.2*,0.4
COc1ccccc1N1CCN(C(=O)CN(c2ccccc2OC)S(=O)(=O)c2ccccc2)CC1,0.3,4.5,89.5*,74.9*,0.1
CC1c2[nH]c3ccccc3c2CCN1S(C)(=O)=O (configuration not stated),0,4.2,2.8,97.7*,1
Cc1cccc(N(CC(=O)Nc2c(C)n(C)n(-c3ccccc3)c2=O)S(C)(=O)=O)c1C,0.1,0.3,12.2,90.8*,0.9
O=C(COC(=O)[C@@H]1CCCN1C(=O)c1cccs1)NCCc1ccccc1,0.4,16.8,19.3,59.7*,0.8
O=C(c1cccc2ccccc12)N1CCN(c2ccc([N+](=O)[O-])c(NCc3ccco3)c2)CC1,·,18.2,·,·,·
O=S(=O)(Nc1ccc(Cl)c(C(F)(F)F)c1)c1cnc[nH]1,0,18.7,99.2*,95.7*,0
c1coc(-c2nnc3n2C2(CCCC2)Cc2ccccc2-3)c1,0.8,9.8,14.7,17.5,0.9
CC(C)NC(=O)CN(C)S(=O)(=O)c1ccc(F)cc1,1,·,-0.6,-3.4,1
CCOC(=O)C1=C(N)n2c(s/c(=C\c3cccnc3)c2=O)=C(C(=O)OCC)C1c1cccnc1 (configuration not stated),0.4,·,69.6*,62.7*,0.3
SMILES,CYP2C19 act,Measles CPE,CYP2C9 inhib,CYP2C19 inh,CYP2C9 act
CCN(CCCNC(=O)C1CCC(=O)N1Cc1ccc(C)cc1)c1cccc(C)c1 (configuration not stated),0.6,7.8,9.6,42.8,0.9
c1ccc(C2CC(c3cccs3)n3nnnc3N2)cc1 (configuration not stated),0.2,40.5,73.6*,83.2*,0.3
CC1CCCC(C)N1NC(=S)Nc1ccc(OC(F)F)cc1 (configuration not stated),·,6.7,·,·,·
N#Cc1c(C(F)(F)F)cc(-c2ccco2)nc1SCc1ccncc1,0.1,7.1,92.4*,86.7*,0.1
COc1ccc(C(=O)NC(=S)N2CC(C)OC(C)C2)cc1 (configuration not stated),·,16.7,·,·,·
Cn1c(SCCCC(=O)c2ccc(F)cc2)nnc1-c1ccncc1,0.3,17.3,59.0*,71.0*,0.4
CNC(=O)C12CC3CC(CC(Cl)(C3)C1)C2,·,10.0,·,·,·
Cc1cccc(C(=O)N[C@H](C(=O)OCC(=O)NC2CCS(=O)(=O)C2)C(C)C)c1 (some centres not stated),·,11.1,·,·,·
O=C(NCc1ccc2c(c1)OCO2)C1CCCN(S(=O)(=O)c2cccc3nonc23)C1 (configuration not stated),0.9,11.6,63.8*,13.6,0.4
CCOC(=O)c1nn(-c2ccccc2)c(C)c1C(C)=O,0,3.9,16.7,99.9*,0.8
Cc1cc(C)n(-c2nc3ccccc3n3nnnc23)n1,0.8,30.9,2.8,20.5,1
Clc1ccc(C2=CSC3=NCCN23)cc1Cl,0.3,54.5*,25.6,71.3*,0.7
O=C1c2ccccc2C(=O)N1OCc1ccccc1,0.4,15.5,-14.2,56.3*,1.1
CC(=O)Nc1ccc2nc(C)n(Cc3ccc(Cl)cc3)c(=O)c2c1,·,20.2,·,·,·
Cc1cccc(Cn2c(SCC(=O)Nc3ccccc3)nc3c2c(=O)[nH]c(=O)n3C)c1,0.3,17.3,47.2,69.6*,0.5
CNC(=O)C(Sc1ccccc1)c1ccccc1 (configuration not stated),0.1,8.9,44.4,91.1*,0.6
O=C(CCc1ccc(S(=O)(=O)NCCc2ccccc2)cc1)N1CCN(Cc2ccc3c(c2)OCO3)CC1,0.5,17.9,43.3,53.1*,0.6
COc1cc2c(-c3ccc(O)cc3)nc3c(c(C)nn3-c3ccccc3)c2cc1OC,·,19.8,·,·,·
Clc1cccc(Nc2ncnc3c2cnn3-c2ccccc2)c1,1.2,6.0,-15.4,-16.6,1.2
COc1ccccc1NC(=O)CCSCCC(=O)Nc1ccccc1OC,·,8.8,·,·,·
CC(C)(C)n1nnnc1C(c1cccs1)N1CCN(Cc2ccccc2)CC1 (configuration not stated),1.1,3.2,-4.5,-5.0,1
CCOC(=O)N1CCN(C(=O)c2ccc(N(Cc3ccc(C)cc3)S(C)(=O)=O)cc2)CC1,0.3,7.0,86.1*,65.2*,0.1
Cn1cc(C(c2ccccn2)c2cn(C)c3ccccc23)c2ccccc21,0.6,8.1,95.7*,43.7,0

# From PubChem
